The nature of test [1]: qHTS assay to identify small molecule agonists of the vitamin D receptor (VDR) signaling pathway - cell viability counter screen (AID 743224; active means well fitted curve in the direction sought with a large enough effect in the repeat runs; an effect the other way counts as inactive or inconclusive; further: series mostly up to about 63 µM; nearly all actives have a fitted effect of over 50% in size). A digest of the protocol:
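Counter screen for cytotoxicity: VDR-bla cells at 2,000 cells/well, 16 h compound exposure, then CellTiter-Glo luminescence after the beta-lactamase measurement.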
(qHTS replaces the single test concentration by a dilution series.)

A short description of test [2]: qHTS assay to identify small molecule antagonists of the vitamin D receptor (VDR) signaling pathway - cell viability counter screen (AID 743225; active means well fitted curve in the direction sought with a large enough effect in the repeat runs; an effect the other way counts as inactive or inconclusive; further: nearly all actives have a fitted effect of over 50% in size). A digest of the protocol: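 Same-well multiplex: following 16 h treatment of HEK 293T cells carrying a UAS-driven beta-lactamase reporter with compound and agonist (3 nM final), and a 2 h FRET substrate step, CellTiter-Glo was added and luminescence read after 30 min.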

Test [3] is described as follows: qHTS assay to identify small molecule agonists of the NFkB signaling pathway (AID 1159509; active means well fitted curve in the direction sought with a large enough effect in the signal ratio in the repeat runs, not every such curve was filed as active; the % refers to the signal ratio; further: series mostly up to about 61 µM). In outline:
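Agonist activity was read as beta-lactamase-driven FRET change (460 and 530 nm emission, 405 nm excitation) following 1.5 hr substrate loading at room temperature. Beforehand, ME-180 NFkB-bla reporter cells were treated with compounds for 5 hr at 37 C.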

The nature of test [4]: qHTS assay to identify small molecule agonists of the NFkB signaling pathway - cell viability counter screen (AID 1159515). Further: series mostly up to about 61 µM; nearly all actives have a fitted effect of over 55% in size. A digest of the protocol: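 Counter screen run alongside the NFkB-bla agonist assay: ME-180 reporter cells exposed to compounds for 5 hr, then lysed with CellTiter-Glo in the same wells. Luminescence, read after 30 min, reflects viable cells.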
Test [5] in a line: qHTS assay to identify small molecule agonists of the endoplasmic reticulum stress response signaling pathway (AID 1159516; active means well fitted activation curve with a large enough effect in the signal ratio in the repeat runs, not every such curve was filed as active; the % refers to the signal ratio). In outline: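 For this screen, HeLa cells stably carrying beta-lactamase under the ER stress response element received test compounds, positive controls or DMSO for 5 hr at 37 C; B/G FRET substrate was then added and dual-wavelength emission recorded.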

Test [6] is described as follows: qHTS assay to identify small molecule agonists of the endoplasmic reticulum stress response signaling pathway - cell viability counter screen (AID 1159517). Further: series mostly up to about 61 µM; nearly all actives have a fitted effect of over 50% in size. In outline: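 Cpd-treated ESRE-bla HeLa (5 hr, 37 C) → LiveBLAzer 2 hr RT → CellTiter-Glo 30 min RT → luminescence.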
In test [7] the target is Nuclear receptor ROR-gamma (Homo sapiens) (UniProt P51449). The test can be described thus: qHTS assay to identify small molecule antagonists of the retinoid-related orphan receptor gamma (ROR-gamma) signaling pathway (AID 1159521; active means well fitted curve in the direction sought with a large enough effect in the repeat runs; an effect the other way counts as inactive or inconclusive; further: nearly all actives have a fitted effect of over 50% in size; further: potency means the concentration at half of the fitted maximal effect). In outline:
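Inducible-expression reporter assay: doxycycline (1 uM final) switched on RORγ in CHO cells bearing a ROR response element-luciferase construct, with test compounds present from 2 h beforehand. Decreased luminescence after 16 h defined antagonist activity.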

Test [8] in a line: qHTS assay to identify small molecule agonists of the AP-1 signaling pathway - cell viability counter screen (AID 1159525). Further: nearly all actives have a fitted effect of over 55% in size. Further: potency means the concentration at half of the fitted maximal effect. A digest of the protocol:
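Each titration point was normalised to DMSO and tetra n-octyl ammonium bromide controls. The read was Cell Titer Glo luminescence after 30 min at RT, following 5 h compound exposure of ME-180 AP-1-bla cells at 37 °C.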

Test [9] in a line: qHTS assay to identify small molecule agonists of the AP-1 signaling pathway (AID 1159526). Further: potency means the concentration at half of the fitted maximal effect.

Results filed as inconclusive are left out. Where a structure was tested more than once in an assay, its records may differ in their call. The source made the active and inactive calls. Unless noted, the call rests on the fitted dose curve.

The record followed here is PubChem BioAssay (Tox21).

For `c1ccc2[nH]ccc2c1`, the outcome in test [1], in [2], in test [3], in test [4], in test [5] and in [6] was inactive. The Potency in [7] was 1.35 µM (active) and inactive; in test [8] it was 42.9 µM (active) and inactive. Further, in test [9], the Potency result is “inactive”.

For the compound `CCC1(c2ccccc2)C(=O)NCNC1=O`, the result in test [1], in [2], in test [3], in [4], in test [5] and in [6] was inactive. Moreover, the Potency entry in [7], in [8] and in [9] was “inactive” each time.

As to `Cc1cc(=O)n(-c2ccccc2)n1C`, the result in [1], in test [2], in [3], in test [4], in test [5] and in test [6] was inactive. Also, the Potency result in test [7], in test [8] and in test [9] was “inactive” each time.

As to `Cc1noc(NS(=O)(=O)c2ccc(N)cc2)c1C`, the compound was classed as inactive in test [3], in test [4], in [5] and in test [6]. For the same compound, the Potency result in test [8] and in test [9] was “inactive” throughout.

In the case of `O=c1cc[nH]c(=S)[nH]1`, the outcome in test [1], in test [2], in test [3], in test [4], in test [5] and in test [6] was inactive. The Potency result in test [7], in test [8] and in test [9] was “inactive” each time.

Turning to `Cc1ccccc1C(OCCN(C)C)c1ccccc1` (stereo unspecified), the result in test [1], in test [2], in test [3], in test [4], in [5] and in [6] was inactive. Further, the Potency result in [7] and in test [8] was “inactive” in each case.

For `CC1(C)[C@@H]2CC[C@@]1(C)C(=O)C2`, the compound was called inactive in test [1], in test [2], in test [3], in [4], in test [5] and in test [6]. The Potency entry in test [7], in test [8] and in test [9] was “inactive” each time.

Turning to `Cn1cc[nH]c1=S`, the outcome in [1], in test [2], in test [3], in test [4], in [5] and in [6] was inactive. Further, the Potency result in [7] and in [8] was “inactive” in each case. For the same compound, the Potency in test [9] was 54.9 µM (active) and inactive.

As to `O=C(c1ccccc1)C(O)c1ccccc1` (stereo unspecified), the compound was classed as inactive in [1], in test [2], in test [3], in test [4], in [5] and in [6]. Further, the Potency result in [7], in [8] and in test [9] was “inactive” throughout.

In the case of `NC(=O)c1ccccc1O`, the compound was classed as inactive in test [1], in test [2], in [3], in test [4], in [5] and in test [6]. The Potency result in test [7], in test [8] and in test [9] was “inactive” throughout.

Take `CC(=O)OCC(COC(C)=O)OC(C)=O`: the call in test [1], in test [2], in test [3], in test [4], in test [5] and in test [6] was inactive. Further, the Potency result in test [7], in test [8] and in test [9] was “inactive” in each case.

In the case of `O=C(O)c1[nH]n(-c2ccc(S(=O)(=O)O)cc2)c(=O)c1N=Nc1ccc(S(=O)(=O)O)cc1`, the call in test [1], in test [2], in test [3], in test [4], in test [5] and in [6] was inactive. Moreover, the Potency entry in test [7], in test [8] and in [9] was “inactive” each time.

As to `Cc1ccc(S(=O)(=O)NC(=O)NN2CCCCCC2)cc1`, the compound was classed as inactive in test [1], in [2], in [3], in [4], in test [5] and in test [6]. Besides, the Potency result in test [7], in test [8] and in test [9] was “inactive” throughout.

Regarding `C1N2CN3CN1CN(C2)C3`, the outcome in test [1], in [2], in test [3], in [4], in [5] and in test [6] was inactive. Also, the Potency result in test [7], in test [8] and in test [9] was “inactive” in each case.

Regarding `CCCCC1C(=O)N(c2ccccc2)N(c2ccccc2)C1=O`, the result in test [1], in test [2], in test [3], in test [4], in test [5] and in test [6] was inactive. Also, the Potency result in test [7], in [8] and in test [9] was “inactive” throughout.

Regarding `CC(C)(Oc1ccc(C2CC2(Cl)Cl)cc1)C(=O)O` (stereo unspecified), the compound was called inactive in test [1], in [2], in test [3], in test [4], in test [5] and in test [6]. In addition, the Potency entry in test [7], in test [8] and in [9] was “inactive” in each case.

Regarding `O=C(O)CCC(=O)O`, the compound was classed as inactive in [1], in test [2], in [3], in test [4], in test [5] and in [6]. Further, the Potency result in [7], in [8] and in [9] was “inactive” in each case.

For the compound `O=C(O)CCCCC(=O)O`, the compound was classed as inactive in [1], in [2], in [3], in test [4], in [5] and in test [6]. Also, the Potency result in test [8] and in test [9] was “inactive” each time.

For the compound `CC(O)CN(CCN(CC(C)O)CC(C)O)CC(C)O` (stereo unspecified), the call in test [1], in test [2], in [3], in [4], in test [5] and in [6] was inactive. Further, the Potency entry in test [7], in [8] and in [9] was “inactive” each time.

For `COc1ccc2[nH]cc(CCNC(C)=O)c2c1`, the call in [1], in [2], in [3], in test [4], in test [5] and in test [6] was inactive. The Potency entry in test [7], in test [8] and in [9] was “inactive” in each case.

In the case of `C[C@]12C=CC(=O)C=C1CC[C@@H]1[C@@H]2[C@@H](O)C[C@@]2(C)[C@H]1CC[C@]2(O)C(=O)CO`, the outcome in [1], in test [2], in test [3], in [4], in test [5] and in [6] was inactive. Besides, the Potency result in test [7], in test [8] and in test [9] was “inactive” in each case.

Take `CCCN(CCC)S(=O)(=O)c1ccc(C(=O)O)cc1`: the call in test [1], in [2], in test [3], in [4], in test [5] and in test [6] was inactive. Further, the Potency entry in test [7], in test [8] and in test [9] was “inactive” each time.

Consider `Cn1c(=O)c2[nH]cnc2n(C)c1=O`, for which the result in [1], in [2], in [3], in test [4], in test [5] and in test [6] was inactive. Also, the Potency entry in [8] and in test [9] was “inactive” each time.
